Experimental data from PubChem BioAssay.
Calls of active or inactive are those of the source.

How the values were obtained:
[1] = E. coli DRC41 culture turbidity changes, primary screen, E. coli filamentation inducer project, strain DRC41, OD650, 48 h (AID 1152);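 note: E. coli MC1000 strain DRC41 lacking acrAB efflux pump and sulA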; conditions: E. coli DRC41 (acrAB sulA), higher = more signal, called active from +8 up or from −8 down
[2] = small-molecule binders of probe aLefty1, primary screen, biochemical, small-molecule microarray, 635/667 nm fluorescence (AID 1153); conditions: higher = more signal;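 note: score merges spot fluorescence with signal-to-noise ratio from the scanned slide images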
[3] = PSAC antagonists in infected red cells, primary screen, cell-based, P. falciparum Indochina, OD700, 1 h (AID 1154); conditions: P. falciparum Indochina infected RBC osmotic lysis, higher = more signal, called active from +8 up or from −8 down
[4] = PSAC antagonists in infected red cells, primary screen, cell-based, P. falciparum Indochina, OD700, 2 h (AID 1155);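 note: lysis reports solute entry through the parasite surface anion channel PSAC; channel blockers reduce lysis of infected cells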; conditions: P. falciparum Indochina infected erythrocytes, osmotic lysis OD700; higher = more signal, called active from +8 up or from −8 down
[5] = osmotic lysis modulators in infected erythrocytes, primary screen, PSAC antagonist project, cell-based, P. falciparum Indochina, OD700, 3 h (AID 1156); conditions: higher = more signal, called active from +8 up or from −8 down
[6] = PSAC antagonists in infected red cells, primary screen, cell-based, P. falciparum Indochina, OD700, 18 h (AID 1157); conditions: P. falciparum Indochina infected erythrocytes, osmotic lysis OD700, 18 h; higher = more signal, called active from +8 up or from −8 down
[7] = modulators of S6 phosphorylation in cells, primary screen, cell-based, A549, cytoblot, luminescence, serum-stimulated (AID 1158); conditions: A549 phospho-S6 cytoblot, 5 h, higher = more signal;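 note: serum-stimulated A549 lung adenocarcinoma cells; signal is phosphorylated S6 detected by cytoblot immunostaining with HRP secondary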
[8] = target: NADPH oxidase 2 (Homo sapiens) (UniProt P04839); assay: NOX2-dependent H2O2 signal modulators, primary screen, NOX inhibitor project, cell-based, HEK293-NOX2, PMA-stimulated, Amplex Red fluorescence (AID 1159); conditions: 45 min, higher = more signal, called active from +8 up or from −8 down; note: test concentration not given here
[9] = target: NADPH oxidase 4 (Homo sapiens) (UniProt Q9NPH5); assay: NOX4-dependent H2O2 signal modulators, primary screen, NOX inhibitor project, cell-based, HEK293-NOX4, tetracycline-induced, Amplex Red fluorescence (AID 1160); conditions: 45 min, higher = more signal, called active from +8 up or from −8 down
[10] = target: NADPH oxidase 5 (Homo sapiens) (UniProt Q96PH1); assay: NOX5-dependent H2O2 signal modulators, primary screen, NOX inhibitor project, cell-based, HEK293-NOX5, Amplex Red fluorescence (AID 1161); conditions: HEK293-NOX5, ionomycin, 45 min, higher = more signal
[11] = A549 cell viability effects, profiling panel, calcein-AM fluorescence, 48 h, basal (AID 1162); conditions: higher = more signal; note: test concentration not given here
[12] = adipocyte viability effects, profiling panel, cell-based, 3T3-L1 adipocytes, calcein-AM fluorescence, 48 h, basal (AID 1163); conditions: 3T3-L1 adipocytes viability, higher = more signal; note: test concentration not given here
[13] = HepG2 cell viability effects, profiling panel, calcein-AM fluorescence, 48 h, basal (AID 1164); conditions: higher = more signal; note: test concentration not given here
[14] = MM1S cell viability effects, profiling panel, calcein-AM fluorescence, 48 h, basal (AID 1165); conditions: higher = more signal;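 note: viability of MM1S multiple myeloma cells under basal unstimulated conditions; test concentration not given here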
[15] = basal RPMI8226 viability, no added stimulus, profiling panel, cell-based, calcein-AM fluorescence, 48 h, PK04 Diversity Set (AID 1166); conditions: RPMI8226 myeloma viability, higher = more signal;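 note: cells grown under basal conditions without added stimulus; test concentration not given here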
[16] = basal HepG2 mitochondrial membrane potential changes, profiling panel, cell-based, JC-1 fluorescence, 24 h, 100 nL compound (AID 1167); conditions: higher = more signal; note: test concentration not given here
[17] = basal 3T3-L1 adipocyte mitochondrial potential changes, profiling panel, cell-based, JC-1 fluorescence, 3T3-L1 adipocytes, 24 h, 100 nL compound (AID 1168); conditions: JC-1 mitochondrial fluorescence, higher = more signal, called active from +8 up or from −8 down; note: test concentration not given here
[18] = basal RPMI8226 mitochondrial membrane potential changes, profiling panel, cell-based, JC-1 fluorescence, 24 h, 100 nL compound (AID 1169); conditions: RPMI8226 myeloma, JC-1 mitochondrial potential fluorescence, higher = more signal; note: test concentration not given here
[19] = basal MM1S mitochondrial membrane potential changes, profiling panel, cell-based, JC-1 fluorescence, 24 h, 100 nL compound (AID 1170); conditions: higher = more signal; note: test concentration not given here
[20] = A549 lung cancer cell viability effects, profiling panel, resazurin fluorescence, 24 h, PK04 Diversity Set (AID 1171); conditions: higher = more signal, called active from +8 up or from −8 down; note: test concentration not given here

NADPH oxidase 2 (Homo sapiens), sequence (P04839 whole entry, looked up): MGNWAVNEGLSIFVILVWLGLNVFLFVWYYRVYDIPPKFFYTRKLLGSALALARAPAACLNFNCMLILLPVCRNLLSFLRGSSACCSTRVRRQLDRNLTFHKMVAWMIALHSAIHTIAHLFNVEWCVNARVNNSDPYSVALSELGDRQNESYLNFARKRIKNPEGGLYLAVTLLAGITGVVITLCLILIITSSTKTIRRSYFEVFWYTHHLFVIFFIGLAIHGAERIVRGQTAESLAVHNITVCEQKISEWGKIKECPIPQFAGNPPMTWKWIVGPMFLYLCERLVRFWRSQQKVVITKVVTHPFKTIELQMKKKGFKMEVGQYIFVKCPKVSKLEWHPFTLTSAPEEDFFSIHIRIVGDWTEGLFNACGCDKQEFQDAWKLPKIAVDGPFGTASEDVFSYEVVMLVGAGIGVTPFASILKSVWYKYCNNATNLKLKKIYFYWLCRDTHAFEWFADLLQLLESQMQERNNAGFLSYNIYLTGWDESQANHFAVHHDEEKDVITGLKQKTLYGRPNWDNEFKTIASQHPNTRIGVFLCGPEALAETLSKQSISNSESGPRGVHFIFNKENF
NADPH oxidase 5 (Homo sapiens), sequence (Q96PH1 whole entry, looked up): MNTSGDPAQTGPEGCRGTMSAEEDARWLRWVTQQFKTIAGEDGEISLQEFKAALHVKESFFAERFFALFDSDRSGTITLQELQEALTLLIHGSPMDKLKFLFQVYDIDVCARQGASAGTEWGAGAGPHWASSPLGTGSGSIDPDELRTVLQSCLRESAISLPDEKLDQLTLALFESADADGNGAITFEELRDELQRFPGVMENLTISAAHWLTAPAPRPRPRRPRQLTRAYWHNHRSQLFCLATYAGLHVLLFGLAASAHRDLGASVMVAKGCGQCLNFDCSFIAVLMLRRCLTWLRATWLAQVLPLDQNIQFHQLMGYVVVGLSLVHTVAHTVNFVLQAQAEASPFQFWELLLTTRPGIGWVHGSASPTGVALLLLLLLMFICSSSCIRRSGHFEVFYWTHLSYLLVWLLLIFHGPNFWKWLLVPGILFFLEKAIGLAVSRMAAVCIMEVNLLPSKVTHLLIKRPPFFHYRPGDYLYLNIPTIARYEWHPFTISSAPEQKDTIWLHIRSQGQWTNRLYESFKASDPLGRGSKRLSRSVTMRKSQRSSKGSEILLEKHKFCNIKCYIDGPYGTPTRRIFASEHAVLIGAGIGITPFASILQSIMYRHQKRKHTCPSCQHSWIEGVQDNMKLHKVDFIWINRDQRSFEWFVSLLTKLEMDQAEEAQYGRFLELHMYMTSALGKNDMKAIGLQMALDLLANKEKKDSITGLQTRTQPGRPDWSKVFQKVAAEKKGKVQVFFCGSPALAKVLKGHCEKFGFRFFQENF
NADPH oxidase 4 (Homo sapiens), sequence (Q9NPH5 whole entry, looked up): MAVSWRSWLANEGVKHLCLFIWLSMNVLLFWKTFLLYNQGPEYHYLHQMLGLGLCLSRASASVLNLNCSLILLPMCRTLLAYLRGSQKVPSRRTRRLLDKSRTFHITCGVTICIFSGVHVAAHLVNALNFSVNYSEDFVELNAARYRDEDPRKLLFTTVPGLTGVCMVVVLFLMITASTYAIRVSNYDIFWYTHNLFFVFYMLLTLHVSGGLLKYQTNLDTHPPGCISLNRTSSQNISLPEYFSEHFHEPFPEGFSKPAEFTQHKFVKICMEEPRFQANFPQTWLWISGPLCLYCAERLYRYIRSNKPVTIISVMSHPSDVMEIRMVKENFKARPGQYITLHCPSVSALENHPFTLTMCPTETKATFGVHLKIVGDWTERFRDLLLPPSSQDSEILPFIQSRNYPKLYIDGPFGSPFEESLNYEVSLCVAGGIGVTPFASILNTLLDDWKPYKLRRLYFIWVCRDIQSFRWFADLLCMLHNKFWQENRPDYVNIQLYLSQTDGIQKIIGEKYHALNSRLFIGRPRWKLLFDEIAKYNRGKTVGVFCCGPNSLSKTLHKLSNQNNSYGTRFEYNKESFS

| Structure (SMILES) | z-score [1] | composite z-score [2] | z-score [3] | z-score [4] | z-score [5] | z-score [6] | z-score [7] | z-score [8] | z-score [9] | z-score [10] | z-score [11] | z-score [12] | z-score [13] | z-score [14] | z-score [15] | z-score [16] | z-score [17] | z-score [18] | z-score [19] | z-score [20] |
| --- | --- | --- | --- | --- | --- | --- | --- | --- | --- | --- | --- | --- | --- | --- | --- | --- | --- | --- | --- | --- |
| CCC[C@@H]1[C@@H](Sc2ccccc2)[C@@H](C(=O)O)[C@H](c2ccc(C)cc2)N1S(=O)(=O)c1ccc(C)cc1 | 0.086 (inactive) | 0.0531 | 1.44 (inactive) | 0.495 (inactive) | -0.892 (inactive) | 1 (inactive) | -0.0334 | 1.82 (inactive) | 0.872 (inactive) | 1.27 | -0.861 | -0.571 | 0.699 | 0.116 | -2.59 | -0.772 | 1.41 (inactive) | -0.134 | -1.64 | -0.856 (inactive) |
| C=CCN1C(=O)[C@]2(O[C@H](CCn3cc([C@H](O)c4ccccc4)nn3)[C@@H]([Si](C)(C)c3ccc(OC)cc3)[C@@H]2C)c2cc(N3C(=O)c4cccc5cccc3c45)ccc21 | 0.443 (inactive) | -0.101 | 5.26 (inactive) | 1.59 (inactive) | 1.97 (inactive) | 0.889 (inactive) | 0.435 | 1.06 (inactive) | 1.11 (inactive) | 0.797 | -0.133 | -0.363 | -3.33 | -1.4 | -4.46 | 2.24 | 1.19 (inactive) | -1.02 | -1.33 | -1.7 (inactive) |
| CC(=O)NCCCC[C@@H]1NC(=O)[C@H]2C[C@@H](C(=O)NCCCCCC[N+](C)(C)C)[C@@H](c3ccc(O)cc3)N2C1=O | 0.371 (inactive) | 0.0262 | 1.94 (inactive) | 0.369 (inactive) | 0.469 (inactive) | 0.0802 (inactive) | -0.054 | 0.834 (inactive) | 0.288 (inactive) | -0.454 | -0.74 | 0.234 | -1.22 | -0.0244 | 0.512 | -0.896 | 0.217 (inactive) | 0.0883 | -0.251 | 0.615 (inactive) |
| CCCCCCCCCCC(O)C1C=CC2C(=O)N(C)C(=O)C2N1N1CCCCC1 (stereo not given) | -1.83 (inactive) | 0.532 | 9.71 (active) | 2.41 (inactive) | 2.12 (inactive) | 2.2 (inactive) | -1.58 | 1.18 (inactive) | -1.94 (inactive) | 2.16 | -1.25 | -1.6 | -1.17 | -3.29 | -3.54 | -0.235 | -1 (inactive) | -1 | -0.517 | -0.041 (inactive) |
| O=C1NC(=O)C2C1C=CC(C(O)c1ccc(F)cc1)N2Nc1ccccn1 (stereo not given) | -1.99 (inactive) | 0.0378 | 1.02 (inactive) | 1.23 (inactive) | -0.02 (inactive) | 0.753 (inactive) | -0.727 | -1.01 (inactive) | -2.92 (inactive) | -2.12 | -1.12 | -0.182 | 0.417 | -0.416 | -0.395 | -1.53 | -0.311 (inactive) | 0.734 | 0.247 | -1.11 (inactive) |
| COc1ccc(CCNC(=O)[C@@H]2c3ccccc3C(=O)N(CC34CC5CC(CC(C5)C3)C4)[C@H]2c2ccc(CO)cc2)cc1 | 0.414 (inactive) | -0.0982 | 5.38 (inactive) | 0.345 (inactive) | 0.68 (inactive) | -0.484 (inactive) | 1.15 | -2.37 (inactive) | -1.91 (inactive) | -5.14 | 0.263 | 1.63 | 0.463 | -1.39 | -0.559 | 1.47 | -0.138 (inactive) | -0.435 | -0.0819 | 0.228 (inactive) |
| CCCCNC(=O)c1ccc(C#C[Si](C)(C)C)c(OC(C)=O)c1 | 0.151 (inactive) | -0.0032 | 12.3 (active) | 1.64 (inactive) | 1.67 (inactive) | 0.672 (inactive) | 0.726 | 1.8 (inactive) | 0.194 (inactive) | 0.0648 | -0.507 | 0.477 | -0.484 | 0.131 | -1.13 | -1.12 | -0.538 (inactive) | -0.215 | -0.601 | -0.389 (inactive) |
| N[C@@H](Cc1ccccc1)Cn1cc(C2(O)CCCCC2)nn1 | -1.05 (inactive) | 0.099 | 0.225 (inactive) | -0.304 (inactive) | 0.005 (inactive) | 0.137 (inactive) | -0.225 | 0.0811 (inactive) | 1.51 (inactive) | 1.19 | -0.359 | -0.169 | 0.0224 | -0.991 | -0.775 | -0.739 | -0.375 (inactive) | -0.622 | -0.313 | -0.279 (inactive) |
| CO[C@H]1O[C@H](CO)[C@@H](OC(=O)Nc2ccc(C(F)(F)F)cc2)[C@H](OC(=O)Nc2ccccc2-c2ccccc2)[C@H]1OC(=O)Nc1ccccc1-c1ccccc1 | -1.16 (inactive) | 0.398 | 3.1 (inactive) | 1.18 (inactive) | -2.21 (inactive) | 1.16 (inactive) | -0.413 | -3.25 (inactive) | -1.07 (inactive) | -0.439 | -4.38 | 0.158 | -5.26 | -3.52 | -3.98 | 0.235 | 0.0902 (inactive) | -0.867 | -1.76 | -6.26 (inactive) |
